Activity calls are given as the source filed them. The calls were made as follows: active = hit-call score of the fitted dose curve at least 0.9, where 1 is the maximum; inactive = score below 0.9.

Read-out in the assay: Urokinase-type plasminogen activator receptor (uPAR), PLAUR (gene 5329)
The experiment in a line: BSK_BE3C_uPAR: BioMAP Diversity Plus: BE3C Assay for Urokinase-type plasminogen activator receptor (uPAR) Biomarker Activity (AID 2283039).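 As to outcome: cells exposed to compound for one day before measurement.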 Conditions: primary human bronchial epithelial cells; actives raise or lower the signal. On the procedure:
BSK_BE3C is a cell-based, multiplexed-readout assay that uses bronchial epithelial cell, a human lung primary cell, with measurements taken at 24 hours after chemical dosing in a 96-well plate.BSK_BE3CAR is an assay component measured in the BSK_BE3C assay. It measures uPAR antibody related to regulation of gene expression using ELISA technology.Data from the assay component BSK_BE3CAR was analyzed into 1 assay endpoint. This assay endpoint, BSK_BE3CAR, was analyzed with bidirectional fitting relative to DMSO as the negative control and baseline of activity. Using a type of binding reporter, gain or loss-of-signal activity can be used to understand changes in the signaling as they relate to the gene PLAUR. Furthermore, this assay endpoint can be referred to as a primary readout, because this assay has produced multiple assay endpoints where this one serves a signaling function. To generalize the intended target to other relatable targets, this assay endpoint is annotated to the cytokine intended target family, where the subfamily is plasmogen activator.
The levels of cell surface (or secreted, indicated by the prefix "s") biomarker endpoints were measured by ELISA. Overt cytotoxicity to cells in confluent adherent cultures (all systems other than the BT system) was assessed by measuring total protein levels using sulforhodamine B (SRB) staining in parallel cultures at the time of biomarker measurements, indicated as SRB endpoints. For proliferation assays for adherent cell types, individual cell types are cultured at sub-confluence and relative cell numbers quantified by SRB staining at time points optimized for each system (48 h: 3C and CASM3C systems; 72 h: BT and HDF3CGF systems; 96 h: SAg system). SRB was performed by staining cells with 0.1% SRB after fixation with 10% TCA and reading wells at 560 nm.Viability and proliferation of PBMC (T cells) was quantified by Alamar Blue reduction for the SAg and BT systems. For PBMC viability (referred to as PBMC Cytotoxicity within the assay endpoint names), cells were plated (75,000/well in a 96-well plate) and then chemical samples added for 1 h before addition of activators, SEB and TSST-1 (20 ng/mL final concentration each). Cells were incubated for 90 h. Then, Alamar Blue (20 uL/well) (Invitrogen, Cat DAL1100) was added for 6 h, and the plates were read with a fluorescence microplate reader at 546/580 nm (excitation/emission). For PBMC proliferation, cells were plated and activated as above but incubated for only 16 h prior to addition of Alamar Blue. Plates were read after 6 h.
With `CC[C@H](NC(=O)c1cc(F)ccc1NS(=O)(=O)c1cccc2cccnc12)c1ccccc1`, the result was inactive.
The term AC50 denotes the concentration at which the activity in the assay is half-maximal. In the case of `CCCCCc1ccc(N)cc1`, the AC50 is 5.56 µM (active).
Consider `CCCCCCCC[Si](OCC)(OCC)OCC`, for which the outcome was inactive.
Take `O=C1CCC(C2CCCCC2)CC1`: the outcome was inactive.
Take `CN(C[C@@H](CC[N+]12CCC(C3CCCCC3)(CC1)CC2)c1ccc(Cl)c(Cl)c1)C(=O)c1cc(C(F)(F)F)cc(C(F)(F)F)c1`: the AC50 is 13.6 µM (active).
On to `CC(C)(O)c1ccc(CNC(=O)c2cccnc2Oc2ccc3nonc3c2)cc1`, for which the outcome was inactive.
Same read-out and setting: as for `O=C1O[C@H]([C@@H](O)CO)C(O)=C1O`, the entry is “inactive”; as for `Cc1ccc2oc(CN(Cc3ccccc3)C(=O)Nc3c(F)cc(F)cc3F)c(-c3ccc(Cl)cc3)c2c1`, “inactive”.
The same measure, in the same setting: the entry for `Cc1ncc(CO)c(CO)c1O` is “inactive”; for `CCCCOC(=O)CC(CC(=O)OCCCC)(OC(C)=O)C(=O)OCCCC` it is “inactive”; for `OC12N=C(c3ccccc3)SC1Cc1cc(Cl)ccc12` (stereo not given) it is “inactive”.
On to `CC(C)(C)c1csc(-c2cc3cc(OCc4ccccc4CC(=O)O)ccc3o2)n1`, for which the AC50 is 12.2 µM (active).
On to `C[C@]12CC[C@@H]3c4ccc(O)cc4CC[C@H]3[C@@H]1CCC2=O`, for which the result was inactive.
As for `CCCCCCCCCC(=O)O`, the outcome was inactive.
As for `O=CCCCC=O`, the result was inactive.
For `CCN(CC)C(=O)c1cc(S(=O)(=O)Cc2ccccc2)c(N2CCC(c3ccccc3)CC2)cc1N(CC)CCN(C)C`, the AC50 was 10.4 µM (active).
Regarding `CCCOC(=O)c1cc(O)c(O)c(O)c1`, the outcome was inactive.
For the compound `Cc1oc2c(NC(=O)c3c(Cl)cccc3Cl)cccc2c1C(C)(C)O`, the outcome was inactive.
On the same count and under the same terms, as for `C[C@]12CC[C@@H]3c4ccc(O)cc4CC[C@H]3[C@@H]1CC[C@H]2O`, the entry is “inactive”; as for `O=C(O)Cn1c(=O)n(Cc2ccc(Br)cc2F)c(=O)c2ccc(Cl)cc21`, “inactive”.
In the case of `COc1cc(C(=O)NC2CCN(C)CC2)ccc1Nc1ncc2c(n1)N(C1CCCC1)CC(F)(F)C(=O)N2C`, the AC50 is 5.34 µM (active).
With `O=c1c(-c2ccc(O)cc2)coc2cc(O)cc(O)c12`, the outcome was inactive.
In the case of `COCC(C)OCC(C)OCC(C)O` (stereo not given), the outcome was inactive.
The same measure, in the same setting: the entry for `Cc1c2ccccc2c(C)c2c1ccc1ccccc12` is “inactive”; for `O=C(OCCCCCCOC(=O)c1ccccc1)c1ccccc1` it is “inactive”; for `CCCC(=O)OCCC(C)C` it is “inactive”.
On the same count and under the same terms, the entry for `O=C(O)c1ccccc1-n1cc(C(=O)O)c(=O)c2cc(Nc3c(F)cc(F)cc3Cl)c(Cl)cc21` is “inactive”; for `O=C=NCCCCCCN=C=O` it is “inactive”.
For `Clc1ccccc1C(c1ccccc1)(c1ccccc1)n1ccnc1`, the AC50 is 9.68 µM (active).
`Oc1ccc2ccccc2c1`: the result was inactive.
Take `CC1(C)NC(=O)N(c2ccc([N+](=O)[O-])c(C(F)(F)F)c2)C1=O`: the outcome was inactive.
Regarding `CC[C@@H]1C[C@H](N(Cc2cc(C(F)(F)F)cc(C(F)(F)F)c2)C(C)=O)c2cc(C(F)(F)F)ccc2N1C(=O)OC(C)C`, the outcome was inactive.
On to `OCCO`, for which the result was inactive.
Take `O=C1c2ccccc2C(=O)N1CCc1noc(-c2ccc(CN3CCCCCC3)s2)n1`: the result was inactive.
As to `CN1C(=O)N(c2ccccc2Br)Cc2cnc(Nc3ccc4c(c3)OCC(CO)O4)nc21` (stereo not given), the AC50 is 1.23 µM (active).
On the same count and under the same terms, as for `CCCCCCCCOC(=O)c1cc(O)c(O)c(O)c1`, the figure is 36.5 µM (active); as for `O=C(O)Cc1cc(I)c(Oc2ccc(O)c(I)c2)c(I)c1`, 32.8 µM (active).
Still for that read-out and setting: as for `COc1ccc2cc(S(=O)(=O)N[C@H](CC(=O)N[C@H](Cc3ccc(CN4[C@H](C)CCC[C@@H]4C)cc3)C(=O)N(C)C(C)C)c3ccc4c(c3)OCO4)ccc2c1`, the figure is 18.5 µM (active).
For the compound `CC(=O)N1CCN(c2ccc(OC[C@H]3CO[C@](Cn4ccnc4)(c4ccc(Cl)cc4Cl)O3)cc2)CC1`, the outcome was inactive.
Same read-out and setting: the entry for `CCO[Si](CCCNC(N)=O)(OCC)OCC` is “inactive”.

For the origin of these results see PubChem BioAssay (EPA / NIEHS).
